ChEMBL document CHEMBL1961873, “Compounds: GSK PKIS; Assays: Nanosyn kinase panel” (2012)

Tests used:
[1] = molecular target: Sphingosine kinase 1 (Homo sapiens) (UniProt Q9NYA1); settings: at 1 µM;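 also: mean SPHK1 inhibition value reported from the GSK PKIS kinase panel screen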
[2] = molecular target: T1, Sphingosine kinase 2 (Homo sapiens) (UniProt Q9NRA0); settings: at 0.1 µM
T1 sequence (whole entry): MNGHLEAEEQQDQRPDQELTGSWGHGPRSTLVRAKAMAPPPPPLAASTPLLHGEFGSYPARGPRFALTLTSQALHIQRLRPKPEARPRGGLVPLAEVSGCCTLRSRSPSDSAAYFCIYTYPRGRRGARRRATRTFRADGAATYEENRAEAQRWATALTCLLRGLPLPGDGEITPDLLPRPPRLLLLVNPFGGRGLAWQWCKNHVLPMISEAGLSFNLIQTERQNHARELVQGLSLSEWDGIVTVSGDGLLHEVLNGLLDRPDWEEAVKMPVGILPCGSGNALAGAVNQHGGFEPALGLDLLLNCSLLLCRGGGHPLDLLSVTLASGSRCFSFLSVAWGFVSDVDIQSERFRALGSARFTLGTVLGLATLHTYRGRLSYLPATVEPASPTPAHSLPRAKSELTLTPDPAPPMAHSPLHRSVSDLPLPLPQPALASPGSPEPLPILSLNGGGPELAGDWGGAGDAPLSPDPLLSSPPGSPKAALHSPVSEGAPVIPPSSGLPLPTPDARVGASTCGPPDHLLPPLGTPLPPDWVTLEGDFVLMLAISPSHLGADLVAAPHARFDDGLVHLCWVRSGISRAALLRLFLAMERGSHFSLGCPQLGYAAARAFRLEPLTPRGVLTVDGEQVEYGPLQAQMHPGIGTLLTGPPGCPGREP

[3] = molecular target: T1, Sphingosine kinase 2 (Homo sapiens); settings: at 1 µM
[4] = molecular target: Casein kinase II subunit alpha (Homo sapiens) (UniProt P68400); settings: at 0.1 µM
[5] = molecular target: Casein kinase II subunit alpha (Homo sapiens) (UniProt P68400); settings: at 1 µM
[6] = molecular target: T2, Inhibitor of nuclear factor kappa-B kinase subunit alpha (Homo sapiens) (UniProt O15111); settings: at 0.1 µM
T2 sequence (whole entry): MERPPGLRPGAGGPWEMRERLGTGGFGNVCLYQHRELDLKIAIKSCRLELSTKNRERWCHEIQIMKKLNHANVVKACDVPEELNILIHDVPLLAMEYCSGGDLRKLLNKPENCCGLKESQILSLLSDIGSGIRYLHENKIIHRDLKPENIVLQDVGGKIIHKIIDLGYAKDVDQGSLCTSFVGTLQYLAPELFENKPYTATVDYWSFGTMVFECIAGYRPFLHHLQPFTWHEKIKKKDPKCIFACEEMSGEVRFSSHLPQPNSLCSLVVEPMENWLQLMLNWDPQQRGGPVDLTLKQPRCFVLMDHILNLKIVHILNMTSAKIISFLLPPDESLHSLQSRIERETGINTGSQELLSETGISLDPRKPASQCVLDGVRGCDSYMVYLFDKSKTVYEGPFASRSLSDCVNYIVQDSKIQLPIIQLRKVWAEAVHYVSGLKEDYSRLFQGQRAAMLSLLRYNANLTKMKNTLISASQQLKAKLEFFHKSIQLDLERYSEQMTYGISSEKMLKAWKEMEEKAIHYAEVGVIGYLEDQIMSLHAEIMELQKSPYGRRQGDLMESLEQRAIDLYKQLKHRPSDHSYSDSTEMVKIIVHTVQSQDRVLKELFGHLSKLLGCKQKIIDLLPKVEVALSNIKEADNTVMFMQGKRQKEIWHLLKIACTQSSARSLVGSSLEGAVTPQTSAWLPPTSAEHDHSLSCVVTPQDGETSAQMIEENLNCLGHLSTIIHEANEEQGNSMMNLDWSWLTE

[7] = molecular target: T2, Inhibitor of nuclear factor kappa-B kinase subunit alpha (Homo sapiens); settings: at 1 µM
[8] = molecular target: T3, Inhibitor of nuclear factor kappa-B kinase subunit beta (Homo sapiens) (UniProt O14920); settings: at 0.1 µM
T3 sequence (whole entry): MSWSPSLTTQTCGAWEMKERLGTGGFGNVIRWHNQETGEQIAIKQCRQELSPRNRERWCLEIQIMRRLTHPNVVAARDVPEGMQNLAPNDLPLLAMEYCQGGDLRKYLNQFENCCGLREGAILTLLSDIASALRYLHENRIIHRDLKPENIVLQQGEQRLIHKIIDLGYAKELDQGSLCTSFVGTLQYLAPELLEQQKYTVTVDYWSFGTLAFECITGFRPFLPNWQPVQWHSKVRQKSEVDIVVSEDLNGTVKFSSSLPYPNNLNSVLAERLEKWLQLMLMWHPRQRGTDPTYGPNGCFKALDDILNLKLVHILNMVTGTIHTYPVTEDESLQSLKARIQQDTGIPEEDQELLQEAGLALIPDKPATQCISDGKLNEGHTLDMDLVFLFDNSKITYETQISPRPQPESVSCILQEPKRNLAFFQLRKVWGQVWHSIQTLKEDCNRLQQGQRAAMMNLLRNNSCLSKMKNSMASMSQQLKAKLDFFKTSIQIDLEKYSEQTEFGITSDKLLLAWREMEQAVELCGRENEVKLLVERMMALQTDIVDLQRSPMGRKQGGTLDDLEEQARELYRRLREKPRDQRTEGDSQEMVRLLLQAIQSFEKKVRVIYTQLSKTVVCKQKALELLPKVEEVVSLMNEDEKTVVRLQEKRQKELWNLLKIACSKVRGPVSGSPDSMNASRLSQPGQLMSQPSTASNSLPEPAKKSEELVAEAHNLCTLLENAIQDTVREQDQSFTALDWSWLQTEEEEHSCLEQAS

[9] = molecular target: T3, Inhibitor of nuclear factor kappa-B kinase subunit beta (Homo sapiens); settings: at 1 µM
[10] = molecular target: T4, Inhibitor of nuclear factor kappa-B kinase subunit epsilon (Homo sapiens) (UniProt Q14164); settings: at 0.1 µM;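 also: mean inhibition of IKKε reported, from the GSK PKIS dataset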
T4 sequence (whole entry): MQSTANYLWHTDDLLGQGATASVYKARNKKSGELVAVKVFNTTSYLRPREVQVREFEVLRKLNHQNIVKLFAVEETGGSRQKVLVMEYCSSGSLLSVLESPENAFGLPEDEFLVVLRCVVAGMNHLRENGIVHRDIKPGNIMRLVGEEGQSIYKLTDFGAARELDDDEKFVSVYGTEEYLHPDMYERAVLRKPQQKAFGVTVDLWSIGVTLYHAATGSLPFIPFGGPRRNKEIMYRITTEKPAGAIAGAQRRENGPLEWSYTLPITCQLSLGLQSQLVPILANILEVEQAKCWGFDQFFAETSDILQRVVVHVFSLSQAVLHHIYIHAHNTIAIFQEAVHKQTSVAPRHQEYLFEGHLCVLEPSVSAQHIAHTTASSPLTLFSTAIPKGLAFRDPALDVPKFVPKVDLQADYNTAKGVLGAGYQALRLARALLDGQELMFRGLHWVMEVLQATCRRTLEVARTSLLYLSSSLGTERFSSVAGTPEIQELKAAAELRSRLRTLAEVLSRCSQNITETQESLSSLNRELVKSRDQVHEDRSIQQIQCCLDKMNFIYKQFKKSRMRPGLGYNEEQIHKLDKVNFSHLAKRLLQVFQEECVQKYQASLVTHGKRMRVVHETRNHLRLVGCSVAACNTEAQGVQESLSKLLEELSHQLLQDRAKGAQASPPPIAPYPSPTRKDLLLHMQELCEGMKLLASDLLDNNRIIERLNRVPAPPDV

Sequence of Casein kinase II subunit alpha (Homo sapiens) (P68400 whole entry, looked up): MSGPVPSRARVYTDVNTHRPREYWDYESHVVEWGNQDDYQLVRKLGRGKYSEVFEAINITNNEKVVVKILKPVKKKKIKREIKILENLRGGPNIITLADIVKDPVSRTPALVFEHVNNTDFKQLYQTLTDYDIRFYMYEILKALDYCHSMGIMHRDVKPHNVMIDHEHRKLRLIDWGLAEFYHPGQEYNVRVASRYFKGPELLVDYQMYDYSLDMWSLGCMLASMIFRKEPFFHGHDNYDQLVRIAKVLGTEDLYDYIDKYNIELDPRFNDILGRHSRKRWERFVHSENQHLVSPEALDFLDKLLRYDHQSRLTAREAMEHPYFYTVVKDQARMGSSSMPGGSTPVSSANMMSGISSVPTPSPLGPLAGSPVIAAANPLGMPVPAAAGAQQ
Sequence of Sphingosine kinase 1 (Homo sapiens) (Q9NYA1 whole entry): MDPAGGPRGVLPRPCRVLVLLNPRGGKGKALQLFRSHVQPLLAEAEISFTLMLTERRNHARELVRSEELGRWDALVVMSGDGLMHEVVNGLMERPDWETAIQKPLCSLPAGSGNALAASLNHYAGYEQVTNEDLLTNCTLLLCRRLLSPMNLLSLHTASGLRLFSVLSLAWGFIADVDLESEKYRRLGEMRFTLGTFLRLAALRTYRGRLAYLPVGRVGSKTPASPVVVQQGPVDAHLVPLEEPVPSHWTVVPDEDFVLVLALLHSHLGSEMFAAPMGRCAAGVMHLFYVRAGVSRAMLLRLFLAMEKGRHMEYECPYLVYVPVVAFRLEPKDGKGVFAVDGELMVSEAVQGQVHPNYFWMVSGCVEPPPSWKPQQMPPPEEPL

Compound: COc1cc(/C=N/Nc2ncnc3c2cnn3C(C)C)ccc1O
- inhibition [1]: 7.48%
- inhibition [2]: -1.04%
- inhibition [3]: 1.89%
- inhibition [4]: 2.91%
- inhibition [5]: 11.8%
- inhibition [6]: -0.1%
- inhibition [7]: -0.51%
- inhibition [8]: 2.79%
- inhibition [9]: -2.39%
- inhibition [10]: 1.71%
